Measured values published in PubChem BioAssay (NCATS).
Several values for one entry are separate records, joined by “and”; a condition that tells them apart may be missing. Identical values can stand only once. Records with an inconclusive call do not appear. Activity calls are given as the source filed them. Unless noted, calls follow the shape of the dose curve; as a rule, active = well fitted cell-killing curve with a large enough effect; inconclusive = small, poorly fitted or top-dose-only effect, or effect the other way; inactive = flat fitted curve, though single readings scatter.

System: not listed separately
Experiment: qHTS assay for cell viability of HEK293 cells (AID 743288); also: % is scaled to controls: 0 for no effect and ±100 for the full control effect; nearly all actives have a fitted effect of over 50% in size
Settings: ATP luminescence (CellTiter-Glo), 18 h, hits give low values
Procedure, shortened: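 Environmental chemicals tested in qHTS format against parental HEK293 cells; 18 h treatment, 37 C; read-out ATP luminescence (CellTiter-Glo), 30 min RT development.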

SMILES	max response
CCC(C)O (centres undefined)	5.18% (inactive)
COCCOC(=O)c1ccccc1C(=O)OCCOC	-2.4% (inactive)
N#CC1(O)CCCCC1	1.77% (inactive)
Cc1ccc2cccnc2c1	6.13% (inactive)
Cc1ccc2nc(-c3ccc(N)cc3)sc2c1S(=O)(=O)O	-7.88% (inactive)
COc1ccc(N)c(OC)c1	1.67% (inactive)
CSCCC=O	1.22% (inactive)
O=C(O)CN(CC(=O)O)CC(=O)O	8.87% (inactive) and -10.3% (inactive) and 10.6% (inactive)
BrC/C=C/CBr	-11% (inactive)
CC1=C(/C=C/C(C)=C/C=C/C(C)=C\C=O)C(C)(C)CCC1	-22% (inactive)
CCN(CC)c1cccc(O)c1	-2.87% (inactive)
C=CCCCCCCC=C	3% (inactive)

System: not listed separately
Experiment: qHTS assay for cell viability of the p53RE-bla HCT-116 cell line (AID 743292); also: nearly all actives have a fitted effect of over 55% in size; also: potency is read from the fitted curve at half-maximal effect; as to activity change, negative = cytotoxicity: % is scaled to controls: 0 for no effect and ±100 for the full control effect
Settings: p53RE-bla HCT-116 viability, ATP luminescence, 16 h; series mostly up to 95 µM; activity change, negative = cytotoxicity: at the top concentration
Procedure, shortened: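 Viability of compound-treated p53RE-bla HCT-116 cells is taken from ATP-dependent luciferase luminescence. Treatment lasts 16 h at 37 C after a 5 h settling period; detection follows 30 min at room temperature.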

SMILES	activity change, negative = cytotoxicity	Potency
O=CNc1ccccc1	-2.3% (inactive)	
CCC(=O)/C=C/C1C(C)=CCCC1(C)C (centres undefined)	4.45% (inactive)	
O=C(O)c1ccc(CO)o1	5.33% (inactive)	
CCN(C(=O)N(CC)c1ccccc1)c1ccccc1	-2.29% (inactive)	
Clc1cc(Cl)cc(Cl)c1	5.02% (inactive)	
CCOc1cc(OCC)c(C(C)=O)cc1OCC	4.3% (inactive)	
Nc1nc(-c2ccccc2)cs1	3.71% (inactive)	
COc1ccc(N=[N+]([O-])c2ccc(OC)cc2)cc1	-6.78% (inactive)	
Cc1ccc(S(=O)(=O)NC2CCCCC2)cc1	-6.24% (inactive)	
S=C([S-])NCCNC(=S)[S-].[Zn+2]		inactive
Nc1cccc(S(=O)(=O)O)c1	-1.24% (inactive)	
OCCO	0.161% (inactive)	
Nc1cccc(C(F)(F)F)c1		inactive
Cc1cc(C2(c3cc(C)c(O)cc3C)OS(=O)(=O)c3ccccc32)c(C)cc1O	15.9% (inactive)	
Nc1cccc([N+](=O)[O-])c1	-3.1% (inactive)	
CC(C)(C)c1ccc(OCC2CO2)cc1 (centres undefined)	-4.76% (inactive)	
C=C(C)C1CC=C(C)C(OC(C)=O)C1 (centres undefined)	1.39% (inactive)	
N#CCc1ccccc1[N+](=O)[O-]	-1.01% (inactive)	
C[C@@H]1CC2(OC3C[C@@]4(C)C5=CC[C@H]6C(C)(C)C(O[C@@H]7OC[C@@H](O)[C@H](O)[C@H]7O)CC[C@@]67C[C@@]57CC[C@]4(C)C31)OC(O)C1(C)OC21 (some centres undefined)	-20.1% (inactive)	

SMILES	activity change, negative = cytotoxicity	Potency
CCC(C)O (centres undefined)	9.01% (inactive)	
COCCOC(=O)c1ccccc1C(=O)OCCOC	1.29% (inactive)	
CN(C)c1cccc(O)c1	4.3% (inactive)	
O=C(O)c1ccc(Cl)cc1Cl	-4.52% (inactive)	
Cc1ccc2ccccc2c1[N+](=O)[O-]	-6.4% (inactive)	
CC(=O)OCc1ccco1	-11% (inactive)	
Cc1ccc2cccnc2c1	2.5% (inactive)	
Cc1ccc2nc(-c3ccc(N)cc3)sc2c1S(=O)(=O)O	-1.39% (inactive)	
COc1ccc(N)c(OC)c1	1.62% (inactive)	
C1CCCC1	-2.32% (inactive)	
CSCCC=O	-3.61% (inactive)	
O=C(O)CN(CC(=O)O)CC(=O)O		inactive
BrC/C=C/CBr	2.46% (inactive)	
O=Cc1c(Cl)cccc1Cl	-6.66% (inactive)	
CC1=C(/C=C/C(C)=C/C=C/C(C)=C\C=O)C(C)(C)CCC1		44.7 µM (active)
CCN(CC)c1cccc(O)c1	3.16% (inactive)	
CCCC(C)CO (centres undefined)	6.77% (inactive)	
C=CCCCCCCC=C	-4.92% (inactive)	

Target: Nuclear receptor subfamily 1 group I member 2 (Rattus norvegicus) (UniProt Q9R1A7)
Experiment: qHTS assay for small molecule activators of the rat pregnane X receptor (rPXR) signaling pathway (AID 651751; call rule not given here; also: 0% is about no effect)
Settings: rPXR reporter cells, luciferase (One-Glo), 24 h

Sequence of Nuclear receptor subfamily 1 group I member 2 (Rattus norvegicus) (Q9R1A7 whole entry, looked up): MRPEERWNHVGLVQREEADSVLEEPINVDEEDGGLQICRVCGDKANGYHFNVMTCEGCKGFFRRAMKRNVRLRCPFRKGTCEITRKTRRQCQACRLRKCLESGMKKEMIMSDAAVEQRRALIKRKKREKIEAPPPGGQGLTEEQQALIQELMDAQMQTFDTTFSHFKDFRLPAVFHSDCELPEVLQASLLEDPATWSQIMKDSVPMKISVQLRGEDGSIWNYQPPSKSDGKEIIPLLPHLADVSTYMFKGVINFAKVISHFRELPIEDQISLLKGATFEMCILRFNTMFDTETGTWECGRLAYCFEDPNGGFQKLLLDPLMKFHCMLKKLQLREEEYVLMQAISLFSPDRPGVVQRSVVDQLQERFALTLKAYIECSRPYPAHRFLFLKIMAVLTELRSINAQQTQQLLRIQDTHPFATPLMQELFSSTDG

SMILES	max response
O=CNc1ccccc1	1.37% (inactive)
CCN(C(=O)N(CC)c1ccccc1)c1ccccc1	-2.68% (inactive)
S=C([S-])NCCNC(=S)[S-].[Zn+2]	-5.53% (inactive) and -7.82% (inactive) and -4.11% (inactive)
Nc1cccc(S(=O)(=O)O)c1	7.17% (inactive)
Nc1cccc(C(F)(F)F)c1	-1.26% (inactive) and 1.53% (inactive)
Cc1cc(C2(c3cc(C)c(O)cc3C)OS(=O)(=O)c3ccccc32)c(C)cc1O	-3.33% (inactive)
Nc1cccc([N+](=O)[O-])c1	-4.93% (inactive)
N#CCc1ccccc1[N+](=O)[O-]	8.31% (inactive)
COCCOC(=O)c1ccccc1C(=O)OCCOC	-0.386% (inactive)
CN(C)c1cccc(O)c1	1.23% (inactive)
O=C(O)c1ccc(Cl)cc1Cl	4.22% (inactive)
Cc1ccc2ccccc2c1[N+](=O)[O-]	-2.23% (inactive)
CC(=O)OCc1ccco1	-1.61% (inactive)
N#CC1(O)CCCCC1	2.59% (inactive)
Cc1ccc2cccnc2c1	-2.67% (inactive)
C1CCCC1	-1.32% (inactive)
CSCCC=O	4.33% (inactive)
BrC/C=C/CBr	-0.603% (inactive)
O=Cc1c(Cl)cccc1Cl	8% (inactive)
CCN(CC)c1cccc(O)c1	3.46% (inactive)
CCCC(C)CO (centres undefined)	0.794% (inactive)

System: not listed separately
Experiment: qHTS assay for small molecule activators of the human pregnane X receptor (PXR) signaling pathway (AID 720659; call rule not given here; also: 0% is about no effect)
Settings: DPX-2 HepG2 CYP3A4-luciferase, 24 h; series mostly up to 92.3 µM; activation: at the top concentration

SMILES	activation	outcome
O=CNc1ccccc1	-7.6% (inactive)	
O=C(O)c1ccc(CO)o1	3.97% (inactive)	
Clc1cc(Cl)cc(Cl)c1	-6.56% (inactive)	
CC#N	-5.67% (inactive)	
Nc1cccc([N+](=O)[O-])c1	-0.0158% (inactive)	
C=C(C)C1CC=C(C)C(OC(C)=O)C1 (centres undefined)	-8.83% (inactive)	
C[C@@H]1CC2(OC3C[C@@]4(C)C5=CC[C@H]6C(C)(C)C(O[C@@H]7OC[C@@H](O)[C@H](O)[C@H]7O)CC[C@@]67C[C@@]57CC[C@]4(C)C31)OC(O)C1(C)OC21 (some centres undefined)	-3.36% (inactive)	
CN(C)c1cccc(O)c1	-2.97% (inactive)	
O=C(O)c1ccc(Cl)cc1Cl	-7.97% (inactive)	
Cc1ccc2ccccc2c1[N+](=O)[O-]	-7.37% (inactive)	
CC(=O)OCc1ccco1	-8.39% (inactive)	
C1CCCC1	-11% (inactive)	
O=C(O)CN(CC(=O)O)CC(=O)O		inactive
CCCC(C)CO (centres undefined)	-7.51% (inactive)	
